HP1b chromo inh = inhibitors of HP1-beta chromodomain binding to methylated histone tails; AlphaScreen HP1-beta / biotin-H3K9me3 peptide binding; Potency, µM (doses to about 114 µM), without a hit: top-dose activity change, negative = inhibition, most hits filed as inhibitors; hit rate 0.56% among 390,000; also: nearly all actives have a fitted effect of over 70% in size
Target sequence (P83916 whole entry, looked up): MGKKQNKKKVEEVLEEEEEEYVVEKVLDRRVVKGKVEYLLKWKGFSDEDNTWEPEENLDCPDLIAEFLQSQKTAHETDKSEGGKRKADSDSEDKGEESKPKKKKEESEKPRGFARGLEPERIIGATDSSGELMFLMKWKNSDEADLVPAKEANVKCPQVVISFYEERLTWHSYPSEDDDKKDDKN
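HP1-beta protein (50 nM final) preincubated 30 min at room temperature with biotinylated H3(1-18)K9me3 peptide (50 nM) in PBS pH 7.4, 0.01% Tween-20, then compound added for 30 min. AlphaScreen streptavidin donor/nickel chelate acceptor beads (10 ug/mL final), 30 min dark, luminescence read.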
BAZ2B inh = inhibitors of human BAZ2B bromodomain | AlphaScreen BAZ2B-H3K14Ac peptide displacement | Q9UIF8 | Potency, µM (doses to about 114 µM), inactives show top-dose activity change, negative = inhibition, actives largely listed as inhibitors | hit rate 4.4% among 360,000; also: % is scaled to controls: 0 for no effect and ±100 for the full control effect; nearly all actives have a fitted effect of over 60% in size
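Multi-concentration screen (max 110 uM) measuring displacement of acetylated histone H3 peptide from BAZ2B by AlphaScreen, using 50 nM protein, 50 nM peptide and 10 ug/mL streptavidin donor plus Ni-chelate acceptor beads.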
PLK1 PBD block = blocks phosphopeptide binding to human PLK1 polo-box domain. Plk1 PBD binding of FITC phosphopeptide, fluorescence polarization. Potency, µM, without a hit: max response, negative = inhibition, usual class: inhibitors. hit rate 2.8% among 360,000. AID 720504; also: series mostly up to about 57 µM; % is scaled to controls: 0 for no effect and ±100 for the full control effect; nearly all actives have a fitted effect of over 65% in size
L3MBTL1 inh = L3MBTL1 (human) inhibition | Q9Y468 | AlphaScreen L3MBTL1–H3K9me1 peptide binding | Potency, µM (titrated, usually from 57.1 µM), without a hit: at the top dose activity, negative = inhibition, most hits filed as inhibitors | hit rate 0.66% among 230,000 | AID 485360; also: % is scaled to controls: 0 for no effect and ±100 for the full control effect; nearly all actives have a fitted effect of over 60% in size
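AlphaScreen assay: L3MBTL1 (50 nM final) was preincubated 30 min at room temperature with biotinylated H3(1-15)K9me1 peptide (75 nM final), then 30 min with library compounds; streptavidin donor and nickel chelate acceptor beads (10 ug/mL final) added, 30 min dark.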
VDR inhibitor = inhibitors of human vitamin D receptor | P11473 | VDR-SRC2-3 peptide fluorescence polarization, 2 h | Potency, µM, for the others: max response, negative = inhibition, usual class: inhibitors | hit rate 0.93% among 400,000; also: % is scaled to controls: 0 for no effect and ±100 for the full control effect
Target sequence (P11473 whole entry, looked up): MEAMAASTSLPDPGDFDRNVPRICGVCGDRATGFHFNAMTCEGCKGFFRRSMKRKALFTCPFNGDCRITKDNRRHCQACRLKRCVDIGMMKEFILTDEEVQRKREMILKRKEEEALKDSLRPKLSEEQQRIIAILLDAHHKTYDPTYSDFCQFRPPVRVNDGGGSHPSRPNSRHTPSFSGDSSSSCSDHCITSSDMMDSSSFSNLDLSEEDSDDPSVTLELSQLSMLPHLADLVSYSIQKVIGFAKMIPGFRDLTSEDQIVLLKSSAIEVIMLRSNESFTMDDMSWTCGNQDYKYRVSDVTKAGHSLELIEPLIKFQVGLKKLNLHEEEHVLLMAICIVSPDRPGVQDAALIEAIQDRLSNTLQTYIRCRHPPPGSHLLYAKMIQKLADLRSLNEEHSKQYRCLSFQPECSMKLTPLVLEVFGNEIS
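Reagent solutions, kept cold and dark, are dispensed first; compounds are then pinned in at 23 nl, plates briefly spun, and incubated 2 h at ambient temperature. Inhibition of VDR–SRC2-3 peptide binding is read by fluorescence polarization.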
JMJD2A Tudor = JMJD2A Tudor domain (human) inhibition. hit rate 4.4% among 390,000. O75164. Potency, µM (titrated, usually from 114 µM), for inactives: at the highest dose activity change, negative = inhibition, hits mostly inhibitors. AlphaScreen JMJD2A-Tudor / H3K4me3 peptide binding; also: % is scaled to controls: 0 for no effect and ±100 for the full control effect; nearly all actives have a fitted effect of over 50% in size
The depositor's hits bear a star; ! = not active in a repeat; [ ] = another dose, or the depositor's remark. A selection: hits, their analogues and other compounds. The true share with any hit is near 6.9%. Calls follow the shape of the dose curve; as a rule, active = well fitted curve in the direction sought with a large enough effect; inconclusive = small, poorly fitted or top-dose-only effect, or another doubt; inactive = no such curve, though single readings can be large; an effect the other way counts as inactive or inconclusive. Potency is read from the fitted curve at half-maximal effect.

For Cc1cc(O)c(C(=O)/C=C/c2ccc(Cl)cc2)c(=O)o1 the results were HP1b chromo inh -20%, BAZ2B inh -17%, PLK1 PBD block -11%, VDR inhibitor inconclusive and JMJD2A Tudor -30%.
For COc1ccc(S(=O)(=O)N2CCCOC2CNC(=O)C(=O)NCCCn2ccnc2)cc1OC (stereo not drawn) the results were HP1b chromo inh 8%, BAZ2B inh 71µM*, PLK1 PBD block -12%, L3MBTL1 inh -8%, VDR inhibitor -9% and JMJD2A Tudor -14%.
For COc1cccc(NC(=O)N2CCC(CN3CCOCC3)CC2)c1 the results were HP1b chromo inh 27%, BAZ2B inh 3%, VDR inhibitor 16% and JMJD2A Tudor -9%.
For O=C(N/N=C/c1ccc(Br)s1)c1ccco1 the results were HP1b chromo inh 52%, BAZ2B inh -2%, PLK1 PBD block -2%, L3MBTL1 inh 12%, VDR inhibitor -9% and JMJD2A Tudor -10%.
Screening O=Cc1ccc(B(O)O)cc1 returned HP1b chromo inh 30%, VDR inhibitor -16% and JMJD2A Tudor -4%.
Screening Cc1cc(S(=O)(=O)ON2C(=O)c3ccccc3C2=O)ccc1F returned HP1b chromo inh inconclusive, BAZ2B inh -26%, PLK1 PBD block 6.7µM*, VDR inhibitor 32µM* and JMJD2A Tudor 79µM*.
For CCOC(=O)c1sc(=S)n(C)c1C the results were HP1b chromo inh 68%, BAZ2B inh -10%, PLK1 PBD block -9%, VDR inhibitor 10% and JMJD2A Tudor -5%[57.1 µM].
Cc1cccc(CNC(=O)CSCc2cnn(-c3ccccc3)c2-n2cccc2)c1 was read as HP1b chromo inh 9%, BAZ2B inh 1%, VDR inhibitor 23% and JMJD2A Tudor -5%.
Screening O=C(NCCc1ccccc1)C1CCCN1C(=O)Nc1ccc(F)cc1 (stereo not drawn) returned HP1b chromo inh -4%, PLK1 PBD block 19µM*, L3MBTL1 inh 3%, VDR inhibitor -32% and JMJD2A Tudor inconclusive.
Screening N#C/C(=C\c1cccc([N+](=O)[O-])c1)c1nnc2n1CCCCC2 returned HP1b chromo inh 42%, BAZ2B inh -1%, PLK1 PBD block -12%, L3MBTL1 inh 6%, VDR inhibitor -29% and JMJD2A Tudor -1%.
Screening COc1ccc(S(=O)(=O)NCCS(=O)(=O)N2CCN(c3ccccc3)CC2)cc1C returned HP1b chromo inh 16%[57 µM], BAZ2B inh -13%, VDR inhibitor 0% and JMJD2A Tudor -33%.
`CCOC(=O)CCCCC(=O)c1[nH]c(=O)[nH]c1Cn1cnc2ccccc21` gave HP1b chromo inh -11%, BAZ2B inh 35µM*, PLK1 PBD block -10%, L3MBTL1 inh -13%, VDR inhibitor -10% and JMJD2A Tudor inconclusive.
`O=S(=O)([N-]c1nc2ccccc2nc1-[n+]1ccccc1)c1ccccc1` gave HP1b chromo inh 27%, BAZ2B inh -4%, PLK1 PBD block 6%, L3MBTL1 inh 2%, VDR inhibitor -17% and JMJD2A Tudor -5%.
Screening COc1ccc(C(c2c(O)cc(C)n(Cc3ccco3)c2=O)N2CCCCC2)cc1OC (stereo not drawn) returned HP1b chromo inh 19%[57 µM], BAZ2B inh 0%, VDR inhibitor 21% and JMJD2A Tudor -9%.
CCCC1=Nc2cc(C(=O)N3CCCC3)ccc2Sc2ccc(C)cc21 was read as HP1b chromo inh -12%, BAZ2B inh inconclusive, PLK1 PBD block 27µM*, VDR inhibitor -22% and JMJD2A Tudor 18µM*.
For O=C(/C=C/c1ccc(-c2ccccc2)o1)c1ccccc1 the results were HP1b chromo inh inconclusive, BAZ2B inh 35µM*, PLK1 PBD block 10%, L3MBTL1 inh -21%, VDR inhibitor -19% and JMJD2A Tudor -4%.
For O=C1NC(=O)/C(=C/c2cccc3ccccc23)S1 the results were HP1b chromo inh 17%, BAZ2B inh -32%, PLK1 PBD block 27µM*, L3MBTL1 inh -6%, VDR inhibitor 6% and JMJD2A Tudor -16%.
O=C(CSc1nc2ccccc2c(=O)[nH]1)N1CCOCC1 was read as HP1b chromo inh 19%, BAZ2B inh 3%, PLK1 PBD block -7%, VDR inhibitor 22% and JMJD2A Tudor -27%.
For CCN1CCN(CC(=O)Nc2cc(S(=O)(=O)N3CCCCC3)ccc2Cl)CC1 the results were HP1b chromo inh inconclusive, PLK1 PBD block -5%, L3MBTL1 inh -15%, VDR inhibitor 10% and JMJD2A Tudor 22µM*.
Cc1ccc(C(=O)CSc2nc3cc(S(=O)(=O)N4CCOCC4)ccc3o2)cc1 was read as HP1b chromo inh 5%, BAZ2B inh 2%, PLK1 PBD block 24µM*, L3MBTL1 inh -4%, VDR inhibitor -4% and JMJD2A Tudor -13%.
COc1cc(/C=C/C(=O)c2ccccc2O)cc(OC)c1OC was read as HP1b chromo inh -32%, BAZ2B inh 56µM*, PLK1 PBD block inconclusive, L3MBTL1 inh -7%, VDR inhibitor 32µM* and JMJD2A Tudor 50µM*.
Screening C#CCOCCOCCOCCNc1nc(N2CCN(C(=O)[C@H](CCC(=O)O)n3cc(C(N)CO)nn3)CC2)nc(N2CCN(C(=O)[C@H](CCC(=O)O)n3cc(C(N)CO)nn3)CC2)n1 (stereo partly drawn) returned BAZ2B inh 14µM*.
For COc1ccccc1N1CCN(/N=C\c2sccc2C)CC1 the results were HP1b chromo inh -25%, BAZ2B inh 13µM*, PLK1 PBD block 4%, VDR inhibitor 6% and JMJD2A Tudor inconclusive.
Cc1cc(C)nc(SCc2nnc(SCC(=O)Nc3nc(-c4ccccc4)cs3)n2-c2ccccc2)n1 was read as HP1b chromo inh -2%, BAZ2B inh 1%, PLK1 PBD block inconclusive, VDR inhibitor -4% and JMJD2A Tudor 79µM*.
For NC1=NC(=O)/C(=C/c2ccc(Br)cc2)S1 the results were HP1b chromo inh 28%, BAZ2B inh -28%, PLK1 PBD block 1%, L3MBTL1 inh 5%[2.29 µM], VDR inhibitor -7% and JMJD2A Tudor -4%.
O=C1CSC(=Nc2ccc(Cl)cc2)N1Cc1ccco1 was read as HP1b chromo inh 42%, BAZ2B inh 1%, PLK1 PBD block -4%, L3MBTL1 inh 6%, VDR inhibitor -15% and JMJD2A Tudor -5%.
Screening O=C(Nc1cccc(Cl)c1)c1ccc(NCCCN2CCOCC2)c([N+](=O)[O-])c1 returned HP1b chromo inh inconclusive, BAZ2B inh 45µM*, PLK1 PBD block -10%, L3MBTL1 inh -9%, VDR inhibitor 11% and JMJD2A Tudor inconclusive.

High-throughput results: PubChem BioAssay, National Center for Advancing Translational Sciences (NCATS)
